# Experimental data as given in PubChem BioAssay AID1851 (National Center for Advancing Translational Sciences (NCATS), 2009).
# Several values for one entry are separate records, joined by “and”; a condition that tells them apart may be missing. Equal entries are not always repeated. Screen size: about 16,000 compounds; about 2,600 (16%) were called active. Not shown: some 20% with an inconclusive outcome. The call rests on the fitted dose curve; in most records, active means well fitted curve in the direction sought with a large enough effect; inconclusive means small, poorly fitted or top-dose-only effect, or effect the other way; inactive means no such curve, though single readings can be large or run the other way. These entries were drawn from the full list.
# Target: Cytochrome P450 2D6 (Homo sapiens) (UniProt P10635)
# Sequence (P10635 whole entry, looked up): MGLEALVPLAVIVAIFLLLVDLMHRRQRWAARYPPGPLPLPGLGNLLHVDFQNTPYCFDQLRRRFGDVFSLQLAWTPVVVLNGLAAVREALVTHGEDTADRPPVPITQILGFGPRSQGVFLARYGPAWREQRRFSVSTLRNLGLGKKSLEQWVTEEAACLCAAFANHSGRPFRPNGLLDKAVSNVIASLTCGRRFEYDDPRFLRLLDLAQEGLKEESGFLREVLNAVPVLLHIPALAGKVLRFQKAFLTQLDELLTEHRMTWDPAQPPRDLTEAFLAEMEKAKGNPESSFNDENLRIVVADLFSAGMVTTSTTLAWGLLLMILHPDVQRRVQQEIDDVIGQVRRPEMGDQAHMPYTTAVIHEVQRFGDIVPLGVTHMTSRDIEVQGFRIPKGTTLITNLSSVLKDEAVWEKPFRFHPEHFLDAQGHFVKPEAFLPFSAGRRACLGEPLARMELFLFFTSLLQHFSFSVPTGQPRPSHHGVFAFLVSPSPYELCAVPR
# Assay: Cytochrome panel assay with activity outcomes
# Settings: recombinant CYP, pro-luciferin dealkylation, luminescence, p450-cyp2d6; series mostly up to 57.1 µM; activity, negative = inhibition: at the top concentration
# On the % scale 0 is the no-effect control and ±100 the full control effect.
Compound,"activity, negative = inhibition",AC50
Cc1ccc(SCN2CCCCC2)cc1 (tested in a mixture with another compound),-7.47% [at 11.4 µM] (inactive),–
Cc1cccc(NC(=S)NNC(=O)CC(C)O)c1C (configuration not stated),-3.05% (inactive),–
Cc1cc(C)n(Cc2ccc(NC(=O)c3ccc(COc4ccccc4Br)cc3)cc2)n1,-11.6% (inactive),–
COc1cc(C)ccc1OCCOc1cc(C)ccc1Cl,-13.3% (inactive),–
O=C(Nc1nccs1)C1Cc2ccccc2CN1S(=O)(=O)c1ccc(F)cc1 (configuration not stated),–,12.6 µM (active)
CCCC[C@@H]1C[C@H]1C(NC(=O)c1ccccc1)c1ccccc1C(F)(F)F (some centres not stated),11.1% (inactive),–
Cc1ccc(-c2ccc(/C=N/N3C(=O)C4C5C=CC(C6CC56)C4C3=O)o2)c([N+](=O)[O-])c1 (configuration not stated),-12% (inactive),–
N=C(N)SCCc1cnc[nH]1,–,25.1 µM (active) and 6.31 µM (active)
O=C(c1cc(-c2cccs2)on1)N1CCN(c2ccc(F)cc2)CC1,-4.98% (inactive),–
Cc1ccc(-c2cc(C(=O)NN=C3CCCC3)c3ccccc3n2)cc1,-21.4% (inactive),–
O=C(Nc1ncc(Cc2ccccc2)s1)C1COc2ccccc2O1 (configuration not stated),24.8% (inactive),–
CC1(C(=O)CSc2nc3ccccc3s2)CCC(=O)O1 (configuration not stated),-9.32% (inactive),–
CCOC(=O)c1ccc(N2C(=O)CC(Nc3ccc(CCO)cc3)C2=O)cc1 (configuration not stated),-5.73% (inactive),–
Cc1cc(C)n(CCCNCC(O)c2ccccc2)n1 (configuration not stated),–,7.08 µM (active)
Clc1ccc(Cl)c(Nc2ccnc(SCc3ccccc3)n2)c1,-0.772% [at 11.4 µM] (inactive),–
CC(C)NC(=O)N1CC2(CCN(C(=O)c3cc(C(F)(F)F)cc(C(F)(F)F)c3)CC2)C1,–,0.251 µM (active)
CCN1CCC[C@@H]1CNC(=O)c1cc(S(N)(=O)=O)ccc1OC,-10.7% (inactive),–
CCCCCC(=O)Nc1cc2[nH]c(=O)cc(COC)c2cc1C,-4.3% (inactive),–
NC1=C(O)C(=O)[C@H](c2c[nH]c3ccc(OCc4ccccc4)cc23)O1,-2.34% [at 11.4 µM] (inactive),–
CNc1cc(-c2c(C)noc2C)ncn1,0.677% (inactive),–
CSCCC(NC=C1C(=O)OC(C)(C)OC1=O)C(=O)O (configuration not stated),-5.1% (inactive),–
CCN(CC)S(=O)(=O)c1ccc2c3c(cccc13)C(=O)S2,–,12.6 µM (active)
CCS(=O)(=O)N1CCN(c2c(Cl)cccc2[N+](=O)[O-])CC1,-25.5% (inactive),–

Compound,"activity, negative = inhibition",AC50
CC1(C)N=C(N)N=C(N)N1c1cccc(CSc2ccccc2)c1,–,0.251 µM (active)
Nc1nc(N)c2[nH]cnc2n1 (tested in a mixture with another compound),-4.07% [at 11.4 µM] (inactive),–
COC(=O)c1[nH]c2cc(OC)ccc2c1NC(=O)c1ccc2c(c1)OCO2,–,22.4 µM (active)
Cc1nc(SCC(=O)c2ccc(Cl)s2)c2oc3ccccc3c2n1,15.2% (inactive),–
COc1ccc(-n2c(=O)c(-c3ccc(F)cc3)nc3cnc(OC)nc32)cc1,2.35% (inactive),–
O=c1cnc2cnc(N3CCOCC3)nc2n1Cc1ccc(F)cc1,-9.25% (inactive),–
NC(=O)c1ccc(-c2ncc(-c3ccccc3)o2)cc1,-17% (inactive),–
CC1(C)SC(=S)N(Cc2ccc3c(c2)OCO3)C1N(O)C(=O)NC1CCCCC1 (configuration not stated),–,2.24 µM (active)
CC1=C(C(=O)O)N2C(=O)C(NC(=O)c3ccn(C)n3)C2SC1 (configuration not stated),2.52% (inactive),–
O=C1CCCC=C1[C@H](CCc1ccccc1)OC(=O)c1ccc(Br)cc1,-4.24% [at 11.4 µM] (inactive),–
COc1ccccc1C(=O)O/N=C1/CCCc2c1ccc(OC)c2[N+](=O)[O-],3.73% (inactive),–
CCOc1c2ccc(C(=O)NC3CCCc4ccccc43)cc2nn1C (configuration not stated),–,7.94 µM (active)
CCCNC(=O)OC[C@@H]1O[C@H](CCO/N=C(\C)CCN2CCc3nc(-c4ccccc4)c(-c4ccccc4)cc3C2)C=C[C@@H]1Oc1ccc(OC)cc1,-6.26% [at 11.4 µM] (inactive),–
Cc1cc(N=Cc2c(CO)cnc(C)c2O)c(N=Cc2c(CO)cnc(C)c2O)cc1C.[Zn],-15.5% [at 11.4 µM] (inactive),–
CCCn1c(/C=C/c2ccccc2)nc2ccccc21,–,8.91 µM (active)
CC(=O)OC[C@@H]1O[C@H](C/C=N\O[C@@H](C)c2cc(-c3c(C)cc(C)cc3C)no2)C=C[C@@H]1OC(C)=O,-0.786% [at 11.4 µM] (inactive),–
O=C(O)Cc1nn(Cc2ccc(Br)cc2F)c(=O)c2ccccc12,1.91% (inactive),–
Cc1cccc(CSCCNC(=O)c2ccc(N(C)S(=O)(=O)c3ccccc3)cc2)c1,–,3.98 µM (active)
CS(=O)(=O)Nc1cccc(-c2nc(Nc3ccncc3)c3ccccc3n2)c1,–,20 µM (active)
O=C(c1cc(Br)ccc1O)c1cc(Br)ccc1O,-11.4% [at 11.4 µM] (inactive),–
Cn1c(C(F)(F)F)nc2c(=O)oc3ccccc3c21,-15.3% (inactive),–
COc1ccc(-c2nc3cnc(N4CCNCC4)nc3n(Cc3cccs3)c2=O)cc1,-6.46% (inactive),–
CCN(CC)C(=O)c1cc2cc([N+](=O)[O-])ccc2s1,-21.9% (inactive),–

Compound,"activity, negative = inhibition",AC50
COC(=O)[C@@H]1[C@@H]2C[C@H]3c4[nH]c5cc(OC)ccc5c4CCN3C[C@@H]2C[C@H](OC(=O)c2cc(OC)c(OC)c(OC)c2)[C@H]1OC,-9.04% [at 25.6 µM] (inactive),–
O=C(Oc1ccccc1)N1CCC2(CC1)CCN(c1ccccc1)CC2,-6.87% (inactive),–
Cc1cc2nc([C@H](C)C(=O)c3ccc(Cl)cc3)c(=O)[nH]c2cc1C,-4.99% [at 11.4 µM] (inactive),–
O=c1[nH][nH]c(=S)c(=O)[nH]1,0.16% [at 11.4 µM] (inactive),–
O=c1c(-c2cc(F)cc(F)c2)nc2cnc(N3CCOCC3)nc2n1-c1ccccc1,0.324% (inactive),–
CCOc1ccc(-n2c(=O)[nH]cc(C(=O)N3CCCc4ccccc43)c2=O)cc1,3.05% (inactive),–
Cn1c(N)c(C(=O)CSc2ccc3c(c2)OCCO3)c(=O)n(C)c1=O,-9.58% (inactive),–
CCN(CC)CCN1C(=O)c2cccc3cc(N)cc(c23)C1=O,-3.81% [at 11.4 µM] (inactive),–
N#Cc1c(NC(=O)CCN2C(=O)c3ccccc3C2=O)oc(-c2ccccc2)c1-c1ccccc1,-12.5% (inactive),–
COc1ccc(C(=S)Nc2ccccc2)cc1,-50.9% (inactive),–
O=C(Nc1ccccc1)N1CCC2(CC1)CCN(C(=O)c1csnn1)CC2,-11.4% (inactive),–
Cc1cc(C2C(C#N)=C(N)OC3=C2C(=O)CC(C)(C)C3)c(C)s1 (configuration not stated),4.82% (inactive),–
CC(=O)N1CCC[C@@]2(CCN(Cc3nccs3)C2)C1,2.01% (inactive),–
NS(=O)(=O)c1ccc(N=Nc2ccc[nH]c2=O)cc1,-6.28% [at 11.4 µM] (inactive),–
Cc1ccc(OCC(=O)NC2=NCCS2)cc1,-3.18% (inactive),–
Cc1nc(-c2cccnc2)sc1C(N)=O,8.45% (inactive),–
COC(=O)N1CCC2(CCN(Cc3cc(C(F)(F)F)cc(C(F)(F)F)c3)CC2)CC1,–,10 µM (active)
Cc1nc2ccc3nc(NC(=O)c4ccc(S(=O)(=O)N5CCOCC5)cc4)sc3c2s1,5.64% (inactive),–
CC1=NNC(=O)C1CCC(=O)N/N=C\c1ccccc1[N+](=O)[O-] (configuration not stated),3.05% (inactive),–
Cc1c(NC(=O)Cn2ccc([N+](=O)[O-])n2)c(=O)n(-c2ccccc2)n1C,23.1% (inactive),–
CN(C)CCOC(=O)C1(c2ccccc2)CCOCC1,-21.6% (inactive),–
